Reference: PubChem BioAssay (NCATS)
Several values for one entry are separate records, joined by “and”; a condition that tells them apart may be missing. Identical values can stand only once. Results filed as inconclusive are left out. A call without a number means that no potency is given here. Unmarked numbers belong to inactive results. Activity calls are given as the source filed them. Calls come from the whole dose curve; as a rule, active = well fitted cell-killing curve with a large enough effect; inconclusive = small, poorly fitted or top-dose-only effect, or effect the other way; inactive = no such curve, though single readings can be large or run the other way.

Experiments:
[1] = Viability qHTS for spleen associated tyrosine kinase inhibitor (SYKi) naive MV4-11 cells (AID 1963823); note: nearly all actives have a fitted effect of over 40% in size
Procedure, shortened: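 In this viability screen, compounds acted on SYK inhibitor naive MV4-11 cells for three days (72 hr, 37 C). Remaining viable cells were measured by CellTiter-Glo luminescence following a 10 min room-temperature development.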

[2] = Viability qHTS for spleen associated tyrosine kinase inhibitor (SYKi) drug resistant MV4-11 cells (AID 1963824); note: nearly all actives have a fitted effect of over 35% in size
Procedure, shortened: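 SYK inhibitor-resistant MV4-11 AML cells, 500 per well, added to predispensed compounds and incubated 72 hr at 37 C, 5% CO2. Viability measured by CellTiter-Glo luminescence after 10 min at room temperature.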
Potency is the fitted concentration of half-maximal effect.

Row | SMILES | Potency [1] | Potency [2] | viability (% of control) [1] | viability, % of control [2]
1 | C=C1C(=O)OC2CC(C)=C(C(C)CCCO[C@@H]3O[C@H](CO)[C@@H](O)[C@H](O)[C@H]3O)C(O)C12 (some centres undefined) | inactive | inactive |  | 
2 | CN(C)S(=O)(=O)c1ccc2c(c1)/C(=C/c1cc3c([nH]1)CCCC3)C(=O)N2 | 0.82 µM (active) | 1.64 µM (active) |  | 
3 | CC(C)C[C@H](NC(=O)CNC(=O)OCc1ccccc1)C(=O)N[C@@H](Cc1ccccc1)C(=O)CCl | 18.4 µM (active) | 8.2 µM (active) |  | 
4 | CCOc1nc2c(N)ncnc2n1CC | inactive | inactive |  | 
5 | COc1cc(N)c(Cl)cc1C(=O)NC[C@@H]1CCN2CCC[C@@H]12 | inactive | inactive |  | 
6 | COC(=O)C1=CO[C@@H](O[C@@H]2O[C@H](CO)[C@@H](O)[C@H](O)[C@H]2O)C2C1CC(O)C2C (some centres undefined) | inactive | inactive |  | 
7 | COc1ccccc1-c1cc(Nc2cccc(CS(N)(=O)=O)c2)ncn1 | 9.2 µM (active) | 8.2 µM (active) |  | 
8 | Cc1ccccc1-c1cc(N2CCN(C)CC2)ncc1N(C)C(=O)C(C)(C)c1cc(C(F)(F)F)cc(C(F)(F)F)c1 | inactive | inactive |  | 
9 | C[C@@H]1O[C@@H](O[C@H]2[C@@H]3C=CO[C@@H](O[C@@H]4O[C@H](CO)[C@@H](O)[C@H](O)[C@H]4O)[C@@H]3[C@@]3(CO)O[C@@H]23)[C@H](OC(=O)/C=C/c2ccccc2)[C@H](O)[C@H]1O | inactive | inactive |  | 
10 | Nc1ccc(-c2ccnc(NCCCNC(=O)c3c(Cl)cccc3Cl)n2)cc1 | 1.3 µM (active) | 1.3 µM (active) |  | 
11 | [O-][n+]1cccc(-c2nc3c(Cl)cccc3cc2[C@@H](Nc2ncnc3cccnc23)C(F)(F)F)c1 | 4.17 µM (active) | 13.2 µM (active) |  | 
12 | O=c1[nH]c2ccccc2n1CCCN1CCN(C(c2ccccc2)c2ccccc2)CC1 | 15 µM (active) | 11.9 µM (active) |  | 
13 | CC1OC(OC2C(O)C(C(=O)O)OC(OC3CCC4(C)C(CCC5(C)C4C=CC4=C6CC(C)(C)CC(O)C6(C)CCC45C)C3(C)C)C2OC2OCC(O)C(O)C2O)C(O)C(O)C1O (centres undefined) |  |  | 89.1% [at 9.25 µM] | 97.4% [at 9.25 µM]
14 | CN(CCCN1c2ccccc2CCc2ccccc21)CC(=O)c1ccc(Cl)cc1 | 23.7 µM (active) | 13.3 µM (active) |  | 
15 | CCn1cc(C2=NOC(C(=O)Nc3c(C)n(C)n(-c4ccccc4)c3=O)C2)c(C)n1 (centres undefined) | inactive | inactive |  | 
16 | NC1CCCN(c2c(/C=C3\SC(=O)NC3=O)cccc2-c2ccccc2)C1 (centres undefined) | 2.06 µM (active) and 3.72 µM (active) | 8.2 µM (active) and 13.2 µM (active) |  | 
17 | CC(O)(CC(=O)O)CC(=O)O[C@@H]1[C@@H](O)[C@H](OCCc2ccccc2)O[C@H](CO)[C@H]1O (some centres undefined) | inactive | inactive |  | 
18 | CCOC(=O)C(CCc1ccccc1)NC(C)C(=O)N1C(=O)N(C)CC1C(=O)O (centres undefined) | inactive | inactive |  | 
19 | CC1(C)C[C@H](O)C[C@@]2(C)[C@H]1[C@H](O)C=C1COC(=O)[C@@]12O | inactive | inactive |  | 
20 | CC1OC(OC2C(O)C(OC3CCC4(C)C(CCC5(C)C4CC=C4C6CC(C)(COC7OC(CO)C(O)C(O)C7O)CC(O)C6(C)CCC45C)C3(C)C)OC(C(=O)O)C2O)C(O)C(O)C1OC1OCC(O)C(O)C1O (centres undefined) |  |  | 54% [at 9.25 µM] | 85% [at 9.25 µM]
21 | COc1ccc(CCO[C@@H]2O[C@H](CO[C@@H]3OC[C@H](O)[C@H](O)[C@H]3O)[C@@H](O)[C@H](O)[C@H]2O)cc1 | inactive | inactive |  | 
22 | C=CCc1ccc(O[C@@H]2O[C@H](CO[C@@H]3O[C@H](CO)[C@@H](O)[C@H](O)[C@H]3O)[C@@H](O)[C@H](O)[C@H]2O)c(O)c1 | inactive | inactive |  | 
23 | CN1CCN(S(=O)(=O)c2ccc(-c3cnc(N)c(C(=O)Nc4cccnc4)n3)cc2)CC1 | 0.893 µM (active) | 0.796 µM (active) |  | 
24 | C[C@@H]1CC[C@]2(C(=O)OC3OC(CO)C(O)C(O)C3O)CC[C@]3(C)C(=CCC4[C@@]5(C)CC[C@H](O)[C@](C)(C(=O)O)C5CC[C@]43C)C2[C@]1(C)O (some centres undefined) | inactive | inactive |  | 
25 | CC1(C)C(=O)CCC2(C)C1C(O)C=C1COC(=O)C12O (centres undefined) | inactive | inactive |  | 
26 | Cc1c[nH]c2nccc(Oc3c(F)cc(Nc4cc(Cl)nc(N)n4)cc3F)c12 | 0.517 µM (active) | 0.731 µM (active) |  | 
27 | CNC(=O)[C@@H](c1ccccc1)N1CCc2cc(OC)c(OC)cc2[C@@H]1CCc1ccc(C(F)(F)F)cc1 | 20.6 µM (active) | 20.6 µM (active) |  | 
